Measurements reported in PubChem BioAssay (Tox21).
Records with an inconclusive call do not appear. Entries that show only a call come without a potency. Values without a mark were called inactive. Active and inactive are the calls of the source. Unless noted, calls come from the whole dose curve; as a rule, active = well fitted curve in the direction sought with a large enough effect in the repeat runs; inconclusive = weak or mixed curves; inactive = no such curve, though single readings can be large; an effect the other way counts as inactive or inconclusive.

Columns and labels:
[1] = qHTS assay to identify small molecule antagonists of the retinoid acid receptor (RAR) signaling pathway - cell viability counter screen (AID 1159551); note: nearly all actives have a fitted effect of over 35% in size
Method in brief: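 C3RL4 cells were seeded overnight at 37 C, then treated with compounds plus 1 uM (final) retinol for 6 h at 37 C. Viability was read as ATP by CellTiter-Glo luminescence after 30 min at room temperature.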

[2] = qHTS assay to identify small molecule antagonists of the retinoic acid receptor (RAR) signaling pathway (AID 1159552; note: nearly all actives have a fitted effect of over 50% in size)
Method in brief: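 Cells of the C3RL4 line were seeded, incubated overnight, then dosed with compounds in DMSO followed immediately by retinol (1 uM final). Six hours later luciferase detection reagent went in; signal was measured after 30 min at RT.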

[3] = qHTS assay to identify small molecule agonists of the retinoic acid receptor (RAR) signaling pathway (AID 1159553); note: potency is the fitted concentration of half-maximal effect
Method in brief: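 C3RL4 cells carrying a RARE luciferase reporter were plated overnight at 37 C, then exposed to compounds in DMSO for 6 hr at 37 C and 5% CO2. Luminescence was read 30 min after luciferase reagent addition at room temperature.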

[4] = molecular target: Luciferin 4-monooxygenase (Photinus pyralis) (UniProt P08659); experiment: qHTS assay to identify small molecule inhibitors of firefly luciferase (AID 1224835); note: nearly all actives have a fitted effect of over 25% in size; note: potency is the fitted concentration of half-maximal effect
Method in brief: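 Biochemical qHTS: compounds run as interplate titrations against purified firefly enzyme, with D-luciferin and ATP each at its KM concentration. Light output recorded by CCD imaging.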

[5] = qHTS assay to identify small molecule agonists of the constitutive androstane receptor (CAR) signaling pathway - cell viability counter screen (AID 1224836); note: nearly all actives have a fitted effect of over 45% in size; note: potency is the fitted concentration of half-maximal effect
Method in brief: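 HepG2-CYP2B6-hCAR, 2500 cells/well, 4 h pre-incubation; cpd 15 conc + PK11195 0.75 uM final; 23 h, 37 C/5% CO2; CellTiter-Fluor, fluorescence.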

[6] = qHTS assay to identify small molecule antagonists of the constitutive androstane receptor (CAR) signaling pathway - cell viability counter screen (AID 1224837); note: nearly all actives have a fitted effect of over 45% in size; note: potency is the fitted concentration of half-maximal effect
Method in brief: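 HepG2 cells stably expressing hCAR and a CYP2B6-2.2kb reporter were plated and pre-incubated 4 hr at 37 C/5% CO2, then given compounds at 15 concentrations plus 50 nM CITCO (final). After 23 hr, viability was read by CellTiter-Fluor fluorescence.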

[7] = molecular target: Nuclear receptor subfamily 1 group I member 3 (Homo sapiens) (UniProt Q14994); experiment: qHTS assay to identify small molecule antagonists of the constitutive androstane receptor (CAR) signaling pathway (AID 1224838); note: nearly all actives have a fitted effect of over 40% in size
Method in brief: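 HepG2 cells stably co-transfected with hCAR and a CYP2B6-2.2kb luciferase reporter were seeded 4 h before compound addition at 15 concentrations. Cells were stimulated with 50 nM CITCO (final) for 24 h at 37 C; luciferase luminescence was then read.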

[8] = qHTS assay to identify small molecule antagonists of the estrogen related receptor signaling pathway with the pleiotropic PPARgamma coactivator (PGC) from Tox21 10K library - cell viability counter screen (AID 1224840; active = well fitted cell-killing curve with a large enough effect in the repeat runs, not every such curve was filed as active; note: nearly all actives have a fitted effect of over 40% in size; note: potency is the fitted concentration of half-maximal effect)
Method in brief: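 PGC/ERR cells were seeded at 2,000 cells/well and left 6 hours at 37 C/5% CO2 before pin-tool addition of compounds in DMSO. After 17.5 hours at 37 C, CellTiter-Fluor was added and fluorescence read 30 minutes later.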

[9] = qHTS assay to identify small molecule agonists of the estrogen related receptor signaling pathway with the pleiotropic PPARgamma coactivator (PGC) from Tox21 10K library (AID 1224842); note: nearly all actives have a fitted effect of over 15% in size
Method in brief: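 PGC/ERR reporter cell line, 2,000 cells per well, incubated 6 h at 37 C before 23 nL compound in DMSO was added. After 18 h at 37 C, One-Glo luminescence read following 30 min at room temperature.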

[10] = qHTS assay to identify small molecule agonists of the RXR signaling pathway - cell viability counter screen (AID 1159529); note: nearly all actives have a fitted effect of over 50% in size; note: potency is the fitted concentration of half-maximal effect
Method in brief: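 HEK 293T RXRa-bla cells, 2% CS-FBS; 5 h settle; cpd 16 h 37 C, 5% CO2; CellTiter-Glo 30 min RT, luminescence. Tetraoctyl ammonium bromide as positive control.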

[11] = qHTS assay to identify small molecule antagonists of the estrogen related receptor (ERR) signaling pathway from Tox21 library - cell viability counter screen (AID 1224834); note: nearly all actives have a fitted effect of over 30% in size; note: potency is the fitted concentration of half-maximal effect
Method in brief: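 ERR reporter cells were plated 6 h before compound addition, then exposed to test compounds in DMSO for 17.5 h at 37 C. Viability was read as CellTiter-Fluor fluorescence after a 30-minute incubation at 37 C.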

[12] = molecular target: Nuclear receptor subfamily 1 group I member 3 (Homo sapiens) (UniProt Q14994); experiment: qHTS assay to identify small molecule agonists of the constitutive androstane receptor (CAR) signaling pathway (AID 1224839);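 note: HepG2 cells stably carrying human CAR and a CYP2B6 luciferase reporter; series mostly up to about 92 µM; nearly all actives have a fitted effect of over 15% in size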
Method in brief: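 HepG2-CYP2B6-hCAR cells, 2500/well, 4 h pre-incubation; compounds 15 conc.; PK11195 0.75 uM final; 24 h, 37 C/5% CO2; ONE-Glo luciferase read.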

[13] = molecular target: Thyrotropin receptor (Homo sapiens) (UniProt P16473); experiment: qHTS assay to identify small molecule agonists of the thyroid stimulating hormone receptor (TSHR) signaling pathway (AID 1224843; calls by dose curve; note: nearly all actives have a fitted effect of over 45% in size; note: potency is the fitted concentration of half-maximal effect)
Method in brief: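 TSHR-HEK293 cells in agonist mode, 30 min room-temperature step, then cAMP measured by competitive HTRF (cAMP-d2 with anti-cAMP cryptate) after 1 h at room temperature. Tested at 15 concentrations in triplicate.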

[14] = qHTS assay to identify small molecule antagonists of the estrogen related receptor signaling pathway with the pleiotropic PPARgamma coactivator (PGC) from Tox21 10K library (AID 1224841; call rule not given here; note: actives are mostly falling curves and most rising ones were filed inactive; nearly all actives have a fitted effect of over 50% in size; note: potency is the fitted concentration of half-maximal effect)
Method in brief: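 PGC/ERR reporter cells were seeded at 2,000 cells/well and held 6 hours at 37 C/5% CO2 before pin-tool addition of compounds in DMSO. After 18 hours at 37 C, One-Glo was added and luminescence read after 30 minutes at room temperature.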

[15] = qHTS assay to identify small molecule antagonists of the estrogen related receptor (ERR) signaling pathway (AID 1224819; note: potency is the fitted concentration of half-maximal effect; nearly all actives have a fitted effect of over 50% in size)
Method in brief: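 ERR reporter cells were plated at 2,000 cells/well and left 6 h at 37 C/5% CO2 before pin-tool transfer of compounds in DMSO. After 18 h at 37 C, One-Glo was added and luminescence was read 30 min later at room temperature.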

[16] = qHTS assay to identify small molecule agonists of the estrogen related receptor (ERR) signaling pathway (AID 1224820)
Method in brief: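 ERR reporter cell line (from NTP), 2,000 cells/well, incubated 6 h before compound addition, then 18 h at 37 C. Luminescence measured 30 min after One-Glo reagent at room temperature.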

[17] = qHTS assay to identify small molecule agonists of the estrogen related receptor signaling pathway with the pleiotropic PPARgamma coactivator (PGC) (AID 1224823)
Method in brief: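 PGC/ERR reporter cells seeded 6 h, then exposed to compounds (23 nL in DMSO) for 18 h at 37 C. One-Glo luciferase luminescence read after 30 min at room temperature.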

Thyrotropin receptor (Homo sapiens), sequence (P16473 whole entry, looked up): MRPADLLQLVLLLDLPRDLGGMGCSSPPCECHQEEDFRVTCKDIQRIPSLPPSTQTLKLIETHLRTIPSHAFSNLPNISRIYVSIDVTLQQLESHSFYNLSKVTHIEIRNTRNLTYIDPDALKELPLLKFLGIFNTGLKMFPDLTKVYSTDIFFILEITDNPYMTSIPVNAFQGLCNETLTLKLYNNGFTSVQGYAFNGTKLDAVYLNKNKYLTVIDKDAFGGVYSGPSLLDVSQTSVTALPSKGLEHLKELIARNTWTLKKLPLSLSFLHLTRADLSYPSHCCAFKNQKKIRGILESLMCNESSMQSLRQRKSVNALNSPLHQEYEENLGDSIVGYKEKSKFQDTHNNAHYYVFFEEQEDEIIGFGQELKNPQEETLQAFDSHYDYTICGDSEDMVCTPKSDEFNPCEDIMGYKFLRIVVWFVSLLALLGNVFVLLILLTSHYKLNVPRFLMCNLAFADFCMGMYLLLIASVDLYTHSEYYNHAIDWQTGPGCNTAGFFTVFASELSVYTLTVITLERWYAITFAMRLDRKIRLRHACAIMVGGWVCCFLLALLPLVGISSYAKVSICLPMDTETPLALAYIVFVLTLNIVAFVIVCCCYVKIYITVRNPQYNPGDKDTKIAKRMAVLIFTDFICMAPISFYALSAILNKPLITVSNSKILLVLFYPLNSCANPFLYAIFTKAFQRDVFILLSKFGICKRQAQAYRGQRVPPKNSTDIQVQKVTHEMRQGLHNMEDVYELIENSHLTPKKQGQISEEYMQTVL
Luciferin 4-monooxygenase (Photinus pyralis), sequence (P08659 whole entry, looked up): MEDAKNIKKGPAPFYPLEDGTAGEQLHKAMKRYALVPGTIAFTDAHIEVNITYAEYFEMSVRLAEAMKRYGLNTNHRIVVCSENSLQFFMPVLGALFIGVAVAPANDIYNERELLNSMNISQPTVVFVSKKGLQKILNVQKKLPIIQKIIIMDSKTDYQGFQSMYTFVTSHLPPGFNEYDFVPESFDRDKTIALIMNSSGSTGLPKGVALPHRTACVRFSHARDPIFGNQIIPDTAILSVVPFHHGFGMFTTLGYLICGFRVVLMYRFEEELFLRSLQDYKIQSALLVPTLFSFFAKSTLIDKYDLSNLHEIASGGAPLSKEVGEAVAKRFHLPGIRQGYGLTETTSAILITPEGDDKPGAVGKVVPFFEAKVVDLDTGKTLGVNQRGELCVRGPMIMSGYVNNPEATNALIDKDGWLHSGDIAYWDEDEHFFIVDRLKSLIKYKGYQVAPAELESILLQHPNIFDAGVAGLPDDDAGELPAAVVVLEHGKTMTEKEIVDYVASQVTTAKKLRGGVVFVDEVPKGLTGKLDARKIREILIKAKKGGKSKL
Nuclear receptor subfamily 1 group I member 3 (Homo sapiens), sequence (Q14994 whole entry, looked up): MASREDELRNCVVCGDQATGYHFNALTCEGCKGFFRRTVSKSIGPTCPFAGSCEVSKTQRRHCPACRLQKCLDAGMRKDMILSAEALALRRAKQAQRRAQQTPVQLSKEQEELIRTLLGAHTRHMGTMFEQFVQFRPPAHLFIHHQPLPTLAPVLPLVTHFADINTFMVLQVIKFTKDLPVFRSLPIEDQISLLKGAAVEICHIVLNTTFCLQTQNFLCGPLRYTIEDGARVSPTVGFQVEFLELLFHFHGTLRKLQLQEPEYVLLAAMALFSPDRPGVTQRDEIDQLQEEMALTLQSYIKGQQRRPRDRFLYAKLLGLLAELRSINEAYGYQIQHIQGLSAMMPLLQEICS

Row | Structure (SMILES) | Potency [1] | Potency [2] | Potency [3] | Potency [4] | Potency [5] | Potency [6] | Potency [7] | Potency [8] | Potency [9] | Potency [10] | Potency [11] | Potency [12] | Potency [13] | Potency [14] | Potency [15] | outcome [16] | outcome [17]
1 | Cc1ccc(-n2nc(C(C)(C)C)cc2NC(=O)Nc2ccc(OCCN3CCOCC3)c3ccccc23)cc1 | inactive | inactive | 18.8 µM (active) | inactive | inactive | inactive | inactive | inactive | inactive | – | – | – | – | – | – | – | –
2 | CCCCCCCCCCCCCCCC[N+](C)(C)CCN(Cc1ccc(OC)cc1)c1ncccn1 | – | – | – | inactive | – | – | – | inactive | inactive | 5.35 µM (active) | 29.8 µM (active) | inactive | inactive | – | – | – | –
3 | O=S1(=O)CC(Cl)(Cl)C(Cl)(Cl)C1 | – | – | – | inactive | 12.2 µM (active) | 8.63 µM (active) | – | 9.69 µM (active) | inactive | 4.36 µM (active) | 15.4 µM (active) | – | 4.86 µM (active) | 13.7 µM (active) | – | – | –
4 | CCCCCCCCCCCCCCCC(=O)OC[C@H](O)[C@H]1OC(=O)C(O)=C1O | – | – | – | 63.3 µM (active) | inactive | – | inactive | inactive | inactive | 38.9 µM (active) | – | inactive | inactive | inactive | – | – | –
5 | Cc1c(C)c2c(c(C)c1OC(=O)CCC(=O)O)CC[C@@](C)(CCC[C@H](C)CCC[C@H](C)CCCC(C)C)O2 | inactive | inactive | inactive | inactive | inactive | inactive | inactive | inactive | inactive | – | inactive | inactive | inactive | inactive | – | – | –
6 | NNc1nc(-c2ccc(N)cc2)cs1 | – | – | – | 35.6 µM (active) | inactive | – | – | 61.1 µM (active) | inactive | inactive | 54.5 µM (active) | – | – | 61.1 µM (active) | – | – | –
7 | CCCCCCCC/C=C\CCCCCCCCOCCO | – | – | – | inactive | 25.1 µM (active) | – | – | 63.1 µM (active) | – | 22.6 µM (active) | 35.5 µM (active) | inactive | – | – | – | – | –
8 | Clc1ccc2n[nH]nc2c1 | – | – | – | inactive | inactive | inactive | – | inactive | – | inactive | inactive | inactive | inactive | – | – | – | –
9 | COc1ccc(-c2ccc3cc(C(=O)O)ccc3c2)cc1C12CC3CC(CC(C3)C1)C2 | inactive | inactive | 0.0298 µM (active) | inactive | inactive | inactive | – | inactive | inactive | – | – | – | inactive | inactive | – | – | –
10 | Oc1cccc(-c2c3nc(c(-c4cccc(O)c4)c4ccc([nH]4)c(-c4cccc(O)c4)c4nc(c(-c5cccc(O)c5)c5ccc2[nH]5)CC4)C=C3)c1 | – | – | – | – | 5.96 µM (active) | 5.31 µM (active) | inactive | 10.6 µM (active) | – | 23.9 µM (active) | 10.6 µM (active) | inactive | – | – | – | – | –
11 | COc1cc(-c2nc(NC(=O)c3cc4cc(C)cc(C)c4n3CC(=O)O)sc2CCC2CCCCC2)c(OC)cc1Cl | – | – | – | inactive | – | – | – | 39.7 µM (active) | inactive | 20.1 µM (active) | 49.9 µM (active) | – | inactive | – | – | – | –
12 | CCCC(C)c1ccccc1O (configuration not stated) | inactive | inactive | inactive | inactive | inactive | inactive | inactive | inactive | – | – | inactive | – | – | – | – | – | –
13 | Oc1cccc2cc3cccc(O)c3c(O)c12 | – | – | – | 71.3 µM (active) | inactive | – | – | inactive | – | inactive | inactive | – | inactive | – | – | – | –
14 | Fc1ccc(C(c2ccc(F)cc2)N2CCN(C/C=C/c3ccccc3)CC2)cc1 | inactive | inactive | – | inactive | inactive | inactive | inactive | – | inactive | – | 26.6 µM (active) | inactive | inactive | – | 19.6 µM (active) | inactive | inactive
15 | Cc1cc(N)c(S(=O)(=O)O)cc1Cl | inactive | inactive | inactive | inactive | inactive | inactive | – | inactive | inactive | – | inactive | – | inactive | inactive | – | – | –
16 | C=C(C)C(=O)OCC[N+](C)(C)C | inactive | inactive | inactive | inactive | inactive | inactive | inactive | inactive | – | – | inactive | – | – | – | – | – | –
17 | C[C@H](CCC(=O)O)[C@H]1CC[C@H]2[C@@H]3CC[C@@H]4C[C@H](O)CC[C@]4(C)[C@H]3CC[C@]12C | – | – | – | inactive | inactive | inactive | inactive | inactive | inactive | 38.7 µM (active) | inactive | inactive | – | 68.3 µM (active) | – | – | –
18 | CC(C)=CCOc1ccc(/C=C/C(=O)c2ccc(OCC=C(C)C)cc2OCC(=O)O)cc1 | inactive | inactive | inactive | inactive | inactive | inactive | inactive | inactive | inactive | – | inactive | inactive | inactive | 21.1 µM (active) | – | – | –
